Laboratory results as given in PubChem BioAssay AID651635 (National Center for Advancing Translational Sciences (NCATS), 2012).
Screen size: about 400,000 compounds; about 1,900 (0.47%) were called active. About 14% were inconclusive and are not listed. What follows is part of a selection rich in actives, with near analogues and random picks from the rest. Unmarked numbers belong to inactive results. Calls follow the shape of the dose curve; as a rule, active = well fitted cell-killing curve with a large enough effect; inconclusive = small, poorly fitted or top-dose-only effect, or effect the other way; inactive = no such curve, though single readings can be large or run the other way.

experiment: Viability Counterscreen for Primary qHTS for Inhibitors of ATXN expression; conditions: S2 cells (HEK-293 line with an ATXN2-luciferase reporter) viability, CellTiter-Fluor protease fluorescence, 24 h; series mostly up to 56.7 µM; activity change, negative = cytotoxicity: at the top concentration; also: nearly all actives have a fitted effect of over 40% in size
Excerpt: Spinocerebellar ataxia type 2 (SCA2) is a multisystem neurodegenerative disease caused by a dominantly-acting mutation leading to expansion of a polyQ domain in the ataxin-2 protein (ATXN2). SCA2 patients develop progressive ataxia and later lose function in other neuronal systems. Prominent parkinsonian signs develop in some patients. Similar to many neurodegenerative disorders, no symptomatic or disease-modifying treatments are known.
The primary objective of the proposed research is to identify compounds inhibiting ATXN2 expression and to test them for efficacy in SCA2 mouse models. To this end, we have developed a cell-based assay paired with an in vivo mouse model using identical luciferase expression constructs. This approach takes advantage of an ATXN2-luciferase transgene, with the luciferase gene flanked by the upstream and downstream portions of the ATXN2 gene. This primary assay was tested against the NIH Molecular Libraries Small Molecule Repository (MLSMR).
NIH Chemical Genomics Center [NCGC]
NIH Molecular Libraries Probe Centers Network [MLPCN]
Assay Submitter (PI): Daniel Scoles, University of Utah
PROTOCOL TABLE (as described by Inglese J, Shamu CE and Guy RK. 2007)
SEQUENCE No. (e.g., 1, 2, 3, etc.); […] (e.g., Cells, Incubation, Reagent, etc.); VALUE; DESCRIPTION.
1; Cells; 4 uL; white, solid bottom, 1536-well Greiner assay plate.
2; Incubation; 2 hr; 37 degree C in 5% humidified CO2.
3; Compounds; 23 nL; Kalypsis pintool (Wako USA) equipped with a 1536-well pin head.
4; Incubation; 24 hr; 37 degree C in 5% humidified CO2.
5; Reagent; 1 uL; Gly-Phe-7-Amino-4-trifluoromethylcoumarin.
6; Incubation; 30 min; 37 degree C in 5% humidified CO2.
7; Detection; Fluorescence; ViewLux plate reader (PerkinElmer).
8; Reagent; 3 uL; SteadyGlo luciferase solution (Promega).
9; Incubation; 5 min; room temperature.
10; Detection; Luminescence; ViewLux plate reader (PerkinElmer).
NOTES (numbers refer to Sequence numbers above)
1. S2 cells expressing ATXN2-luciferase reporter were suspended in phenol-red free DMEM and dispensed in assay plates using a Multidrop Combi dispenser (Thermo Fisher Scientific).
2. Assay plates were incubated. Evaporation was prevented by covering assay plates with metal lids containing holes to allow gas diffusion.
3. […] Vehicle-only plates, with DMSO being pin-transferred to columns 5-48, were inserted uniformly at the beginning and the end of each library to monitor and record any shifts in assay performance.
5. 125 uM Gly-Phe-7-Amino-4-trifluoromethylcoumarin (MP Biomedicals) working concentration was used at a final concentration of 25 uM.
7. To assess cell viability; the assay plates were read using the ViewLux high-throughput CCD imager (PerkinElmer), wherein single end-point fluorescence measurement was acquired (excitation 405/10; emission 540/25 nm).
8. Detection reagent SteadyGlo Luciferase (Promega) was added to the assay plate.
10. Luminescence is then measured on the ViewLux imager equipped with a clear emission filter using a 2 sec exposure. All screening operations were performed on a fully integrated robotic system (Kalypsys) containing one RX-130 and two RX-90 anthropomorphic robotic arms (Staubli).
Inglese J, Shamu CE and Guy RK, Reporting data from high throughput screening of small molecule libraries, Nature Chemical Biology, 2007, 3(8): 438-441. doi.org/10.1038/nchembio0807-438.
Potency is read from the fitted curve at half-maximal effect.

In order of rising “activity change, negative = cytotoxicity” value:
1. CC(C)NC(=O)N1Cc2cc(C(=O)NCC(F)(F)F)nc(-c3cccc(-c4cc5ccccc5o4)c3)c2[C@@H]1CCO  -37.5%
2. CC(C)(C)C(=O)c1c(N)[nH]c(C(=O)c2ccccc2)c1-c1ccc(F)cc1  -33.1%
3. O=C(NCCc1ccccc1)c1cccc(NC(=O)c2ccccc2)c1  -24.5%
4. O=C(NC(c1ccc(Cl)cc1)c1cnccn1)C1CCN(Cc2ccc(Cl)cc2)CC1 (stereo unspecified)  -23.3%
5. O=C1NC(=O)C2C1C(c1ccc([N+](=O)[O-])cc1)=NN2Cc1ccccc1 (stereo unspecified)  -21.7%
6. Cc1ccc(-c2ccc(C(=O)N3CCc4nnc(CNC(=O)c5ccccc5)n4CC3)cc2)cc1  -15.1%
7. O=C(C(=O)N1CCOc2ccc(CN3CCN(Cc4ccccn4)CC3)cc2C1)c1ccccc1  -15%
8. COc1ccc(Cl)cc1N(CC(=O)N/N=C/c1ccc(OCC(N)=O)cc1)S(C)(=O)=O  -14.9%
9. CCC1(C2CCN(C(=O)c3cccc(F)c3F)CC2)NC(=O)N(CCc2scnc2C)C1=O (stereo unspecified)  -14.4%
10. Cc1ccc(CNC(=O)CSC2=Nc3ccccc3C3=NC(C)C(=O)N23)cc1 (stereo unspecified)  -14.2%
11. Cc1nc2ccccc2nc(C)c1=NOCc1ccc(Cl)cc1Cl  -14.1%
12. NC(=O)CSC1=Nc2ccccc2C2=NC(CCC(=O)NCc3ccc(F)cc3)C(=O)N12 (stereo unspecified)  -12%
13. COc1ccccc1C1CN(CCNC(=O)C2=CCCC2)Cc2ccccc2O1 (stereo unspecified)  -8.91%
14. Cn1nc(-c2ccccc2)c2cc([N+](=O)[O-])ccc21  -7.69%
15. COCC(=O)Nc1cc(C(=O)N2CCCC(c3ccccc3)CC2)c2c(c1)nc(-c1ccncc1)n2C (stereo unspecified)  -7.58%
16. COc1ccc(CCNc2ncnc3sc(C(=O)N4CCCC4)c(C)c23)cc1OC  -4.95%
17. C[C@H]1C[C@H]2[C@@H]3CCC4=CC(=O)C=C[C@]4(C)[C@@H]3C(=O)C[C@]2(C)[C@@]1(O)C(=O)CO  3.63%
18. CCOC(=O)[C@H](CCc1ccccc1)N[C@@H](C)C(=O)N1CC2(C[C@H]1C(=O)O)SCCS2  6.64%
19. COc1ccc(C(NC(=O)C2CCN(CCCc3ccccc3)CC2)c2cccs2)cc1 (stereo unspecified)  9.97%
20. CCOc1ccc(NS(=O)(=O)c2ccc(N)cc2)nn1  17.5%
21. O=C(CSCc1ccccc1)Nc1ccccc1  25.7%

In the case of `O=C(CCl)Nc1cccc(CP(=O)(c2ccccc2)c2ccccc2)c1`, the Potency was 14.1 µM (active).
With `O=C(CC1N=C2c3ccccc3N=C(SCc3cccc(Cl)c3)N2C1=O)NCc1ccc2c(c1)OCO2` (stereo unspecified) the Potency was 31.6 µM (active).
For `O=C1CC(c2ccccc2)=NN1c1ccc([N+](=O)[O-])cc1`, the Potency was 21.2 µM (active).
In the case of `NC(Cc1ccccc1)c1csc(Nc2cc(Oc3ccccc3)ncn2)n1` (stereo unspecified), the Potency was 31.6 µM (active).
For `NC(N)=N/N=C/c1ccc(OCc2ccc(Cl)cc2Cl)cc1`, the Potency was 35.5 µM (active).
